# Screens: PubChem, National Center for Advancing Translational Sciences (NCATS)
# D1 PAM = enhances dopamine response at the human D1 receptor. P21728. HEK293 TREx D1 cells, calcium flux, dopamine EC20 potentiation. potentiation, % at 10 µM. 360,000 tested, 0.036% active; in the data active means potentiation above about 30%; further: 0% is about no effect
# Target sequence (P21728 whole entry, looked up): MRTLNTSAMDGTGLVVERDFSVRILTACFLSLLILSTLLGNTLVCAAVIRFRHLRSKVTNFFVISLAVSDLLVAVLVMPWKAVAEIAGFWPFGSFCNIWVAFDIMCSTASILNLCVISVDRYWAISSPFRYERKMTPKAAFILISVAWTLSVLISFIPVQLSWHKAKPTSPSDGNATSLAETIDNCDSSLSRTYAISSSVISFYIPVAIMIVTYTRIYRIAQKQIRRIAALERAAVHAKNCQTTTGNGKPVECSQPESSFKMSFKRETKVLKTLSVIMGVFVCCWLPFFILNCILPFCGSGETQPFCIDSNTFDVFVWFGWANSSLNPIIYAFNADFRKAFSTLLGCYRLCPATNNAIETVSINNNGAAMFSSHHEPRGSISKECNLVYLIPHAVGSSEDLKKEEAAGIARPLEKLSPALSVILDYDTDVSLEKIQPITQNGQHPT
# D1 antagonist = blocks dopamine activation of the human D1 receptor; 360,000 tested, 3.2% active; HEK293 TREx D1 cells, calcium flux, dopamine EC80; hits give low values; activity change, negative = inhibition, % at 10 µM; in the data active means activity change below about -30%; further: on the % scale 0 is the no-effect control and ±100 the full control effect
#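 Tetracycline-induced HEK293 Trex D1 cells, force-coupled to calcium, dye-loaded; compounds added and read 180 s, then EC80 dopamine added and calcium flux tracked kinetically another 180 s.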
# TRHR PAM = TRH receptor (human) allosteric enhancement. P34981. TRHR cells, fluo-8 calcium fluorescence, EC20 TRH enhancement. enhancement, % at 2 µM. 360,000 tested, 0.66% active; in the data active means enhancement above about 30%; further: 0% is about no effect
#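 TRHR-expressing cells loaded with fluo-8 calcium dye were read kinetically (ex 480/em 530) during compound addition, then stimulated with an EC20 of TRH (10 nM final). Enhancement of the Gq-mediated intracellular calcium response was scored.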
# TRHR ag = TRH receptor (human) agonism; TRHR cells, calcium flux fluo-8, FDSS agonist mode; P34981; 360,000 tested, 0.18% active; activation, % at 2 µM; further: 0% is about no effect
#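 Agonist-mode FDSS calcium read (Ex 480/Em 530, 1 s cycles) in 1536-well TRHR cells with fluo-8 dye, after 10-cycle baseline and 23 nL compound addition; TRH at EC20 (10 nM final) added afterwards for the enhancer phase.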
# D1 ag = activates the human D1 dopamine receptor; activation, % at 2 µM; AID 504660; 360,000 tested, 1% active; HEK293 T-REx D1 cells, calcium flux, agonist mode; P21728; further: 0% is about no effect
#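 Inducible HEK293 T-REx D1 cells, force-coupled to calcium signalling, were plated at 4000 cells/well with tetracycline and held overnight at 30 C. After no-wash calcium dye loading, compound-evoked calcium rise over 180 s flagged agonists.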
# * marks the source's active call; other numbers are inactive results; nt = no result given; ! = not confirmed by another sample. Compounds with a hit are over-represented: about 4.7% of the library has one in this group of screens. Unless noted, no stated cut-off is given here; in the data, active means activation above about 30%; inactive means the rest.
SMILES,D1 PAM,D1 antagonist,TRHR PAM,TRHR ag,D1 ag
COc1cccc(CNC(=O)CCc2nnc3n(C)c(=O)c4sccc4n23)c1,-0.4,2.4,2.5,-0.4,0.7
OCCCCNCc1ccc(OCc2ccc(Cl)cc2Cl)cc1,-9.4,-26.7,17.0,2.6,61.0*
COc1cccc(S(=O)(=O)N2CCN(S(=O)(=O)c3ccc4c(c3)OCCO4)CC2)c1,-3.0,15.5,-3.6,-2.3,1.8
CC(C)(O)C#Cc1ccc(CN2CCN(CCc3ccccc3)C(CCO)C2)s1 (stereo not drawn),-6.6,-37.1*,6.2,-2.5,10.0
Cc1cc(C)nc(NC(=O)/C=C/c2cccs2)c1,3.7,-12.1,-0.4,-0.7,-0.1
CCCc1sc(N)nc1-c1ccc(C)cc1,-4.0,-59.7*,4.8,0.4,3.9
CN(CC(=O)Nc1cccc(F)c1)S(=O)(=O)c1ccc2c(c1)n(C)c(=O)c(=O)n2C,-2.5,12.9,3.8,1.6,-0.7
CN(C)C(=O)Nc1ccccc1CC[N+](=O)[O-],-0.9,1.0,0.7,0.3,3.4
O=C(CSc1nc(=O)[nH]c2c1CCCC2)Nc1ccccc1C(F)(F)F,-0.3,nt,1.9,-0.1,2.1
CCSc1nc2ccccc2c(OCc2cc(C(=O)OC)ccc2OC)c1C(=O)OC,1.4,-62.1*,7.0,5.4,39.8*
O=C(CN1C(=O)NC2(CCCC2)C1=O)OCCOc1ccccc1,0.4,4.2,9.1,-0.1,1.0
Cc1ccc(S(=O)(=O)CCC(=O)OCC(=O)c2ccc(C)c(C)c2)cc1,-10.3,-30.6*,3.5,0.2,10.6
CCN(Cc1ccncc1)C(=O)c1cc(COc2ccc(C)c(C)c2)on1,-12.2,-22.6,1.1,-1.1,14.5
O=C(COc1ccccc1F)Nc1ccc(OCc2cc(=O)n3ccccc3n2)cc1,-0.6,-5.6,-21.0,-1.0,1.4
CCCc1c(C)c2ccccc2[nH]c1=O,-7.2,-5.7,40.8*,-0.6,0.5
COc1ccc(C(=O)NC(=S)Nc2ccccc2N2CCOCC2)cc1[N+](=O)[O-],1.0,-1.1,-0.7,-0.4,2.9
COc1ccc(CCNC(=O)CCCn2c(=O)c3ccccc3n(CC(=O)Nc3ccccc3C)c2=O)cc1OC,1.9,-1.0,-2.2,-1.6,-1.1
COc1ccc(NC(=O)CN(C)C(=O)COc2ccccc2Cc2ccccc2)cc1,-4.3,-11.0,-1.1,0.5,5.1
CCSc1ncc(Cl)c(C(=O)Nc2c(C(=O)Nc3ccccc3)oc3ccccc23)n1,-1.9,-9.4,3.0,-0.5,1.0
O=C(NCc1ccc2c(c1)CCN2C(=O)c1ccc(F)cc1)c1cc2ccccc2[nH]1,-4.1,4.0,-0.1,0.0,1.2
Cc1ccc(-c2noc(CCCC(=O)Nc3cccnc3)n2)cc1,-2.7,-33.6*,-12.2,-0.6,19.8
COc1cccc(C(=O)c2sc(Nc3ccc(C)cc3C)c(S(=O)(=O)c3ccccc3)c2N)c1,0.7,2.1,-6.9,0.9,10.5
Cc1ccc(N(CC(=O)Nc2cccc(Cl)c2)S(=O)(=O)c2cccs2)cc1,-1.4,-16.8,-3.8,4.8,18.5
CCN(CC)CCN(C(=O)c1ccco1)c1nc2ccc(F)cc2s1,-5.5,-12.1,22.2,0.6,1.8
CCOC(=O)C1(CCCc2ccccc2)CCN(CCCn2cccn2)CC1,-1.1,-8.3,7.7,0.0,36.5*
SMILES,D1 PAM,D1 antagonist,TRHR PAM,TRHR ag,D1 ag
COc1ccc(-c2noc(CSc3nnc(C)n3-c3cccc(C)c3)n2)cc1,-2.1,-34.3*,-1.7,-0.4,9.7
Cc1cc2c(s1)c1cnn(Cc3cccc([N+](=O)[O-])c3)c(=O)c1n2C,5.9,-4.6,5.7,-0.4,8.8
Cc1ccc(C)n1CCN1CCN(CC(=O)Nc2cc(C(F)(F)F)ccc2Cl)CC1,-4.0,-0.1,55.1*,0.0,-0.2
O=C(Nc1ccc(S(=O)(=O)NCc2ccccc2)cc1)Nc1ccc2c(c1)OCO2,-9.9,-40.2*,3.1,1.3,8.0
O=C1/C(=C\c2cc([N+](=O)[O-])ccc2O)SC(=S)N1Cc1ccc(Cl)cc1,-6.2,-4.7,7.8,120.2*,196.8*
Cc1ccc(NC(=O)C2CCCN(S(=O)(=O)c3c(C)n[nH]c3C)C2)c(C)c1 (stereo not drawn),-2.9,-1.6,16.8,-0.7,-0.1
O=C(NCc1cccc(Cl)c1)c1cccc(C(F)(F)F)c1,-8.7,-33.2*,14.2,0.1,2.5
